SMILES strings stand for the structures. This is part of a sample that, as a whole, favours compounds with a hit. Of some 83,000 tested, about 20% had one in any assay.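 Activity criterion: percent growth below 10, measured after cells in 96-well plates were exposed to a single compound concentration for 48 hours.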 Unmarked numbers belong to inactive results. Activity calls are given as the source filed them.

What all share (experiment): NCI-60 one-dose screen, 48 h (100 = growth as untreated, 0 = no growth, -100 = all killed)
One test relates to HCT-15 colon. As to conditions: 10 µM.
Another test has as its system HT29 colon. The settings on record: 10 µM.
Another test has as its system SNB-75 CNS. The settings on record: 10 µM.
A further test relates to SNB-19 CNS. The settings on record: 10 µM.
Another test has as its system U251 CNS. As to conditions: 10 µM.
The test system of the next test is PC-3 prostate. As to conditions: 10 µM.
The next test has as its system SK-MEL-5 melanoma. As to conditions: 10 µM.
For the next test, the system named is UACC-62 melanoma. As to conditions: 10 µM unless noted.
The subject of another test is LOX IMVI melanoma. The settings on record: 10 µM.
The subject of another test is SK-MEL-28 melanoma. As to conditions: 10 µM.
A further test concerns SK-MEL-2 melanoma. The settings on record: 10 µM.
Another test concerns SN12C renal. The settings on record: 10 µM.
The test system of a further test is UO-31 renal. As to conditions: 10 µM.
The test system of another test is TK-10 renal. As to conditions: 10 µM unless noted.
The test system of a further test is ACHN renal. The settings on record: 10 µM.
A further test relates to CAKI-1 renal. As to conditions: 10 µM.
The next test deals with A498 renal. As to conditions: 10 µM.
The next test deals with CCRF-CEM leukemia. The settings on record: 10 µM.
Another test has as its system MOLT-4 leukemia. As to conditions: 10 µM.

On to `CC(=O)Cc1ccc(-c2ccccc2)cc1`, for which the growth in the test with HCT-15 colon was 103%; with HT29 colon, 111%; in the test on SNB-75 CNS, 98.5%; with SNB-19 CNS, 101%; with U251 CNS it was 98.3%; in the test on PC-3 prostate, 97.1%. The growth was 98.7% with SK-MEL-5 melanoma; 87.5% in the test on UACC-62 melanoma; 100% in the test on LOX IMVI melanoma; 114% in the test on SK-MEL-28 melanoma; 102% with SK-MEL-2 melanoma; 86.3% in the test with SN12C renal. Further, the growth in the test on UO-31 renal is 84.8%; with TK-10 renal it was 101%; with ACHN renal, 108%; in the test with CAKI-1 renal, 104%; in the test on A498 renal, 89%; in the test on CCRF-CEM leukemia, 102%. Moreover, the growth in the test with MOLT-4 leukemia was 117%.
As for `CC(C)=CC(=O)OC(=O)C=C(C)C`, the growth was 102% in the test on HCT-15 colon; 111% in the test on HT29 colon; 90.3% in the test with SNB-75 CNS; 104% in the test on SNB-19 CNS; 102% in the test on U251 CNS; 98.4% with PC-3 prostate. Also, the growth with SK-MEL-5 melanoma is 98.8%; with UACC-62 melanoma, 98.2%; in the test with LOX IMVI melanoma, 109%; in the test with SK-MEL-28 melanoma it was 102%; with SK-MEL-2 melanoma, 108%; in the test on SN12C renal, 100%. Besides, the growth is 94.5% with UO-31 renal; 102% with TK-10 renal; 105% in the test with ACHN renal; 108% in the test on CAKI-1 renal; 124% in the test with A498 renal; 101% with MOLT-4 leukemia.
Regarding `CCCCCCCO`, the growth with HCT-15 colon was 95.6%; in the test with HT29 colon, 132%; with SNB-75 CNS, 106%; with SNB-19 CNS, 102%; in the test with U251 CNS, 97.8%; in the test on PC-3 prostate it was 105%. For the same molecule, the growth is 99.2% in the test with SK-MEL-5 melanoma; 97.7% in the test on UACC-62 melanoma; 99.8% in the test with LOX IMVI melanoma; 98.3% in the test with SK-MEL-28 melanoma; 134% with SK-MEL-2 melanoma; 99.4% in the test on SN12C renal. Further, the growth was 82.1% in the test with UO-31 renal; 117% in the test on TK-10 renal; 92.5% in the test on ACHN renal; 110% in the test with CAKI-1 renal; 105% in the test with A498 renal; 103% in the test on CCRF-CEM leukemia. In the test on MOLT-4 leukemia, the growth is 96.4%.
Regarding `O=[N+]([O-])c1cccc2nsnc12`, the growth in the test with HCT-15 colon is 103%; with HT29 colon, 105%; in the test on SNB-75 CNS, 96.7%; in the test on SNB-19 CNS, 98.4%; in the test with U251 CNS it was 104%; in the test on PC-3 prostate, 97.3%. Moreover, the growth with SK-MEL-5 melanoma is 94.9%; with UACC-62 melanoma it was 105%; in the test with LOX IMVI melanoma, 99.7%; in the test with SK-MEL-28 melanoma, 114%; in the test with SK-MEL-2 melanoma it was 106%; in the test on SN12C renal it was 104%. Besides, the growth is 105% with ACHN renal; 114% with CAKI-1 renal; 102% in the test with A498 renal; 95.9% with CCRF-CEM leukemia; 101% in the test with MOLT-4 leukemia.
With `NC(CSC(c1ccccc1)(c1ccccc1)c1ccccc1)C(=O)O` (stereo not given), the growth with HCT-15 colon was 34.3%; in the test on HT29 colon it was 14%; in the test on SNB-75 CNS, 64.9%; in the test with SNB-19 CNS it was 49.8%; in the test with U251 CNS, 14.1%; with PC-3 prostate, 19.7%. The growth was 26.3% in the test on SK-MEL-5 melanoma; 48% in the test on UACC-62 melanoma; 38.2% in the test with LOX IMVI melanoma; 57.9% in the test on SK-MEL-28 melanoma; -15.7% (active) in the test on SK-MEL-2 melanoma; 53.6% with SN12C renal. Also, the growth with UO-31 renal was 54.3%; with TK-10 renal, 59.3%; with ACHN renal, 57.5%; in the test on CAKI-1 renal, 31%; with A498 renal, 48.5%; in the test with CCRF-CEM leukemia it was 9.95% (active). For the same molecule, the growth in the test on MOLT-4 leukemia is 38.4%.
Turning to `COC(=O)/C=C/C(=O)NC(N)=O`, the growth was 96.3% in the test on HCT-15 colon; 102% in the test with HT29 colon; 76.2% in the test on SNB-75 CNS; 104% in the test on SNB-19 CNS; 96.8% in the test with U251 CNS; 96.5% in the test with PC-3 prostate. For the same molecule, the growth with SK-MEL-5 melanoma is 104%; in the test with UACC-62 melanoma it was 101%; with LOX IMVI melanoma it was 97.1%; in the test with SK-MEL-28 melanoma, 97.8%; with SK-MEL-2 melanoma, 85.2%; with SN12C renal, 101%. The growth in the test on UO-31 renal is 91.5%; with TK-10 renal it was 102%; in the test with ACHN renal it was 99.4%; in the test on CAKI-1 renal, 99.2%; in the test on A498 renal, 98.6%; with MOLT-4 leukemia, 100%.
Turning to `COC(=O)c1ccc(NC(=O)CCl)cc1`, the growth was 61.7% in the test with HCT-15 colon; 76.3% in the test on HT29 colon; 83% with SNB-75 CNS; 92.7% in the test with SNB-19 CNS; 26.2% in the test with U251 CNS; 78.2% in the test with PC-3 prostate. Also, the growth in the test on SK-MEL-5 melanoma is 80.6%; in the test with UACC-62 melanoma, 72.2%; with LOX IMVI melanoma, -19.8% (active); with SK-MEL-28 melanoma it was 101%; in the test on SK-MEL-2 melanoma it was 66%; in the test on SN12C renal, 76.6%. In addition, the growth was 107% with UO-31 renal; 88% in the test with TK-10 renal; 85.7% with ACHN renal; 83.9% with CAKI-1 renal; 97.4% in the test with A498 renal; 72.7% with MOLT-4 leukemia.
As to `CCO/C=C1\SC(=S)N(c2cccc(C)c2)C1=O`, the growth is 101% in the test on HCT-15 colon; 102% in the test with HT29 colon; 80.6% in the test with SNB-75 CNS; 111% in the test with SNB-19 CNS; 98.6% with U251 CNS; 92.5% with PC-3 prostate. Besides, the growth in the test on SK-MEL-5 melanoma was 102%; in the test on UACC-62 melanoma, 105%; with LOX IMVI melanoma, 104%; in the test on SK-MEL-28 melanoma, 104%; with SK-MEL-2 melanoma it was 110%; with SN12C renal it was 106%. Moreover, the growth in the test on UO-31 renal was 79.3%; in the test on TK-10 renal, 98.9%; in the test on ACHN renal it was 106%; in the test on CAKI-1 renal it was 101%; in the test with A498 renal, 113%; with MOLT-4 leukemia, 95.7%.
For the molecule `Cc1ccc(C(O)C2CC2)cc1` (stereo not given), the growth in the test with HCT-15 colon is 97.7%; in the test with HT29 colon it was 104%; in the test with SNB-75 CNS it was 88.9%; in the test on SNB-19 CNS, 96.7%; with U251 CNS, 100%; in the test with PC-3 prostate, 94.5%. Besides, the growth is 103% in the test with SK-MEL-5 melanoma; 98.8% in the test with UACC-62 melanoma; 100% with LOX IMVI melanoma; 106% in the test on SK-MEL-28 melanoma; 104% with SK-MEL-2 melanoma; 102% in the test with SN12C renal. In addition, the growth is 88.5% in the test on UO-31 renal; 116% in the test on TK-10 renal; 104% in the test on ACHN renal; 91.9% in the test with CAKI-1 renal; 87.5% in the test with A498 renal; 91.7% in the test on CCRF-CEM leukemia. The growth with MOLT-4 leukemia was 100%.

The values are drawn from PubChem BioAssay (NCI).
